# Target: PLB1
# Assay: pooled miR-30 sensor sort-seq; sequence = guide strand
# Details: shRNA
# Note: reference of the scale not given here.
row,Sequence,sensor-assay potency score (higher = more potent)
1,TACAGATTCGAATCTGTGCAGT,-0.43
2,TTGATCTTGTTTTCAAACTTAT,-0.907
3,TTATCTTCCAGTCTTCCTGAAA,-0.752
4,TTGTTGGAGGTAGTCTTGCGGC,-0.878
5,TATTATCTTCCAGTCTTCCTGA,0.718
6,TATTGTTCCAGAGAGCACTGGC,0.63
7,TTGAAAGTCAAGTTGCAGGTTC,0.551
8,ATACTGTGTGGTGACATCGGGG,-1.03
9,TCTATGATCATCTTTCATCTTC,0.303
10,TACTGTGTGGTGACATCGGGGA,0.115
11,TAGTGGACCAGATCATTGCAGA,-0.927
12,TAAGGTGGTCACATTCTCCAGG,0.024

# Target: PLCB3
# Assay: as above
# Details: shRNA
row,Sequence,sensor-assay potency score (higher = more potent)
1,TTGTCTGCTGAGAACATCTTCA,-0.392
2,TTGTATTCCACAAACTCCATGG,-0.418
3,TTGCGCAGGAAGGTGTTCCGGG,-0.298
4,TTCGTTGAGTCTCGGGTCGCGT,-0.421
5,TAGTTGGAGGAGTCCACGCGGG,-1.09
6,TACTTTTCGATGAGCAGCCGGG,-0.993
7,TTTGATGAACTTACTCCCGCGC,0.0652
8,TTCGATGTAGTTGACAAGCGTG,-0.63
9,ATGAAGTTCAAGAACACTGTGT,0.354
10,TTGAATAGCTCCTCAGACCAGA,-0.311
11,TATTCCACAAACTCCATGGGGC,-0.0487
12,AAGAACACTGTGTTCACCGGGT,0.656

# From the OligoGym collection
